A selection: hits, their analogues and other compounds. The true share with any hit is near 3.5%.
MITF primary: human MITF inhibition, primary screen; AlphaScreen MITF homodimerization, bead proximity signal; inhibition, % at 2.6 µM; 650,000 compounds, 0.91% hits; AID 1259374; in the data active = inhibition above about 50%
Target sequence (O75030 whole entry, looked up): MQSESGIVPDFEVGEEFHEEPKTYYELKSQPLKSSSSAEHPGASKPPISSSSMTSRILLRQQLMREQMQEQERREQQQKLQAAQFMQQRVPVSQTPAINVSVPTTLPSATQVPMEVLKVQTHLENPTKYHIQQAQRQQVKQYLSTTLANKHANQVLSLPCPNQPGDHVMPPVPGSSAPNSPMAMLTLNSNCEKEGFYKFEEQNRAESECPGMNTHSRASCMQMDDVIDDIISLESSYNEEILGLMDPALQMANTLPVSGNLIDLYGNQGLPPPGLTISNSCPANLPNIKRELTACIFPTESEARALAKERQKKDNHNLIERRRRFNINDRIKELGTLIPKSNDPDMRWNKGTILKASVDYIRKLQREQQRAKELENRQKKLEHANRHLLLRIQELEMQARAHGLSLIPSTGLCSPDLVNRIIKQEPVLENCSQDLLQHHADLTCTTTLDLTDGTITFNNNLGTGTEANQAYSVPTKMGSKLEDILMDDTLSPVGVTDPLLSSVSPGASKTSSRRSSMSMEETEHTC
TEAD-YAP block: TEAD-YAP interaction inhibition; HEK-TIYL cells, TEAD-Gal4/YAP UAS-luciferase luminescence; inhibition, % at 9.12 µM; 640,000 compounds, 1.4% hits; AID 1259422; in the data active = inhibition above about 32%
GPR151 activ: activates the human receptor GPR151; Q8TDV0; PathHunter beta-arrestin GPR151 cells, luminescence; activation, % at 11.2 µM; 650,000 compounds, 1% hits; AID 1508602; in the data active = activation above about 4.9%
FBW7 activator: human FBW7 E3 ligase activation, primary screen; AlphaScreen FBW7–phospho-cyclin E peptide binding, activator screen; 650,000 compounds, 0.13% hits; Q969H0; normalized activity (activation), % at 26.1 µM; in the data active = normalized activity above about 1.9%;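 note: purified mutant Fbw7 with reduced substrate affinity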
A number is an active result; n = inactive.

SMILES	MITF primary	TEAD-YAP block	GPR151 activ	FBW7 activator
CC1CCCCN1CC(=O)Nc1ccccc1C(N)=O (centres undefined)	n	n	n	n
CC(C)c1ccccc1OCC(=O)NN1C(=O)c2ccccc2C1=O	n	34	n	n
CCN(CC)c1ccc(/C=C2\SC(=S)N(CCCC(=O)O)C2=O)cc1	n	92	n	n
O=S(=O)(NC1CCCCCCC1)c1ccccc1	n	n	n	n
Cc1nn(C2CCS(=O)(=O)C2)c(Cl)c1/C=C/c1nc2ccccc2s1 (centres undefined)	n	94.7	n	n
Cc1ccc(N=C2NC(=O)/C(=C\c3cc(C)n(-c4ccc(N(C)C)cc4)c3C)S2)cc1	n	n	n	n
O=C(CNc1cccc2ccccc12)N=Nc1c(O)[nH]c(=O)[nH]c1=O	n	n	n	n
O=C(NCCO)c1cccc(-c2cnc3c(Nc4ccc(F)c(Cl)c4)nccn23)c1	n	74	n	n
Cc1ccc(N/N=C2\CCCNC2=O)c(Br)c1	n	n	n	n
CN(C)c1ccc(/C=C(\NC(=O)c2ccccc2)C(=O)N/N=C/c2ccncc2)cc1	n	n	n	n
CCOc1cc(/C=C2\SC(N)=NC2=O)ccc1OC(=O)c1cccs1	n	35	n	n
Nc1ccc2oc(-c3ccc(O)cc3)nc2c1	n	89	n	n
COc1cc(/C=N/c2sc3c(c2C#N)CCC3)ccc1OCC(=O)O	n	n	n	n
OC(c1cn2cc(-c3ccccc3)nc2s1)(C(F)(F)F)C(F)(F)F	n	55	n	n
O=C(c1cc(-c2ccc(O)cc2)on1)N1CCCCC1	n	45	n	n
Cc1nc2ccccn2c1C(=O)N/N=C/c1ccc(O)c(O)c1O	76	n	n	n
CCOc1ccc(C(C)=O)cc1CSc1nnc(Nc2ccccc2)s1	n	35	n	n
COC(=O)c1ccc(C(=S)NCC2(N3CCOCC3)CCCCC2)cc1	n	n	n	n
COc1ccc(CN(C)Cn2nc(-c3ccncc3)n(C)c2=S)cc1	n	n	n	n
COc1ccc(OCC(=O)Nc2ccc(NC(=O)c3ccccc3)cc2)cc1	n	36.3	n	n
COCCNCCOCCOc1ccc(C(C)(C)C)cc1C	n	n	n	n
CN(CC(=O)Nc1ccccc1Br)S(=O)(=O)c1cccs1	n	n	n	5.8
COC1=C(OC)C(=O)C(C/C=C(\C)CC/C=C(\C)CC/C=C(\C)CC/C=C(/C)CC/C=C(\C)CC/C=C(\C)CC/C=C(\C)CC/C=C(\C)CC/C=C(\C)CCC=C(C)C)=C(C)C1=O	n	n	n	n
O=[N+]([O-])c1ccc(NC(c2ccco2)c2ccc3cccnc3c2O)cc1 (centres undefined)	58	70	n	n
Cc1ccc(OCC(=O)N/N=C/c2cc([N+](=O)[O-])ccc2F)cc1	n	60	n	n
SMILES	MITF primary	TEAD-YAP block	GPR151 activ	FBW7 activator
COc1ccc(Nc2nc(-c3sc(C)nc3C)cs2)cc1	n	42	n	n
Cc1nnc2c(Nc3ccccc3N3CCCCC3)nc3ccccc3n12	n	n	n	n
CCc1c(-c2ccccc2)n(CCO)c2nc3c(c(=O)n(C)c(=O)n3C)n12	n	64.3	n	n
COc1ccc(C(NC(=O)Cc2ccccc2)c2ccc3cccnc3c2O)cc1OC (centres undefined)	n	90	n	n
COc1ccc(C(=O)N/N=C/c2cc(OC)c(O)c(OC)c2)cc1OC	n	n	n	n
O=C(N1CCCCC1)n1nnc2ccccc21	n	75	n	n
Nc1[nH]c(N=NC(=O)c2ccncc2)c2ccccc12	n	n	n	n
CC(C)(C)C1CCc2c(sc3nc(SCC(=O)c4ccc(Br)cc4)n(-c4ccccc4)c(=O)c23)C1 (centres undefined)	n	n	n	n
COc1cc(/C=C2\SC(=Nc3ccccc3OC)NC2=O)ccc1O	n	57	n	n
CN(C)c1cc(F)cc(-c2ccnc(Nc3ccc(-n4cnc(N5CCC(O)CC5)n4)cc3)n2)c1	n	65	n	n
O=C(CSc1ccc(Cl)cc1)NC1CC2CCC1C2 (centres undefined)	n	n	n	n
Cc1cc(/C=C2/C(=N)N3C=CSC3=NC2=O)c(C)n1-c1ccccc1	n	88	n	n
Cc1nc2ccccc2c2nn(CC(=O)N3CCCC4CCCCC43)c(=O)n12 (centres undefined)	n	n	n	n
Cc1ccc(NC(=O)CCN2C(=O)C3CC=C(Cl)CC3C2=O)cc1 (centres undefined)	n	n	n	n
CCN(CC)C(=O)C1CCCN(c2nc(Nc3ccccc3)c3ncn(-c4ccsc4)c3n2)C1 (centres undefined)	n	33.3	n	n
CC1(Cc2cccc(F)c2)C(=O)Nc2ccc(-c3cccnc3)cc21 (centres undefined)	n	40	n	n
CC(C)NC(=O)CNCc1ccc2c(c1)OCO2	n	n	n	n
O=C1Nc2ccccc2/C1=C\c1nc2ccccc2c(=O)n1-c1cccc([N+](=O)[O-])c1	n	40.8	n	n
O=C(/C=C/Nc1ccc(O)cc1)c1ccc(Cl)cc1	n	n	n	n
Cc1ccc(C2=NN(CC(=O)NCC3CCCO3)C(=O)CC2)cc1 (centres undefined)	n	n	n	n
COc1cccc(-c2cnn3c(N4CCC[C@H]4CO)ccnc23)c1	n	59	n	n
CCCCN1/C(=C/c2ccc3cc(OC)ccc3[n+]2CC)Sc2ccc(OC)cc21	n	89	n	n
Cc1cc(C(=O)COC(=O)c2cccnc2Cl)c(C)n1CC1CCCO1 (centres undefined)	n	66	n	n
Cc1ccc(NC(=O)c2sc3nc4c(cc3c2N)C(=O)CCC4)cc1C	n	65	n	n
COc1ccc(NC(=O)c2ccccc2OC(C)C(=O)Nc2nccs2)c([N+](=O)[O-])c1 (centres undefined)	n	n	n	n
SMILES	MITF primary	TEAD-YAP block	GPR151 activ	FBW7 activator
Cc1cccn2c(=O)c(/C=C(\C#N)C(=O)NCc3ccccc3)c(Oc3ccccc3)nc12	n	n	n	n
COc1cc(-c2cnc3c(NCc4cccnc4)nccn23)cc(OC)c1OC	n	39	n	n
O=C(CSc1ccccc1)Nc1cc(Cl)ccc1O	n	n	n	n
CNS(=O)(=O)c1ccc(NC(=S)Nc2cccc([N+](=O)[O-])c2)cc1	n	n	n	n
CC1=C(C#N)C(=O)NC(=O)/C1=C\c1ccc(-c2ccc(S(=O)(=O)O)cc2)o1	59	n	n	n
CCOCC(=O)Nc1ccc(-c2cn3c(C)csc3n2)cc1	n	51	n	n
Cc1cc(OCC(=O)Nc2ccc(-c3nc4cc(C(C)C)ccc4o3)cc2)cc(C)c1Cl	n	n	n	n
O=C1CCCN1CCCNc1nc(N2CCCC2CO)nc2c1ncn2Cc1ccc(C(F)(F)F)cc1 (centres undefined)	n	n	n	n
COc1cc(Nc2nc(NCCc3ccc(O)cc3)c3ncn(-c4ccsc4)c3n2)cc(OC)c1OC	n	36	n	n
O=C1C(c2ccnc3ccccc23)=C(O)c2ccccc21	n	53.0	n	n
COc1ccc(NC(=O)c2cnc(N3CCN(c4ncccn4)CC3)c3ccccc23)c(OC)c1	n	50.3	n	n
COc1cc(C2C3=C(Nc4ncnn42)c2ccccc2CC3)cc(OC)c1OC (centres undefined)	n	68	n	n
CN1CCN(CC(=O)N/N=C\c2ccsc2)CC1	n	n	n	n
CCOc1ccc2ccc(OCC)c(C=C(C#N)C#N)c2c1	n	n	n	n
COc1ccc(S(=O)(=O)N2CCN(c3cc(-n4cccn4)ncn3)CC2)cc1C	n	33	n	n
